ChEMBL document CHEMBL1201862, “PubChem BioAssay data set” (2004)
Only a part of the results of these assays is listed, not drawn at random.

biological target: T1, Protein RecA (Mycobacterium tuberculosis) (UniProt P9WHJ3); assay: M. tuberculosis H37Rv growth inhibition, dose response, strain H37Rv (AID 489010); type: functional;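 note: whole Mycobacterium tuberculosis cells grown in culture and not purified RecA protein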
T1 sequence (whole entry): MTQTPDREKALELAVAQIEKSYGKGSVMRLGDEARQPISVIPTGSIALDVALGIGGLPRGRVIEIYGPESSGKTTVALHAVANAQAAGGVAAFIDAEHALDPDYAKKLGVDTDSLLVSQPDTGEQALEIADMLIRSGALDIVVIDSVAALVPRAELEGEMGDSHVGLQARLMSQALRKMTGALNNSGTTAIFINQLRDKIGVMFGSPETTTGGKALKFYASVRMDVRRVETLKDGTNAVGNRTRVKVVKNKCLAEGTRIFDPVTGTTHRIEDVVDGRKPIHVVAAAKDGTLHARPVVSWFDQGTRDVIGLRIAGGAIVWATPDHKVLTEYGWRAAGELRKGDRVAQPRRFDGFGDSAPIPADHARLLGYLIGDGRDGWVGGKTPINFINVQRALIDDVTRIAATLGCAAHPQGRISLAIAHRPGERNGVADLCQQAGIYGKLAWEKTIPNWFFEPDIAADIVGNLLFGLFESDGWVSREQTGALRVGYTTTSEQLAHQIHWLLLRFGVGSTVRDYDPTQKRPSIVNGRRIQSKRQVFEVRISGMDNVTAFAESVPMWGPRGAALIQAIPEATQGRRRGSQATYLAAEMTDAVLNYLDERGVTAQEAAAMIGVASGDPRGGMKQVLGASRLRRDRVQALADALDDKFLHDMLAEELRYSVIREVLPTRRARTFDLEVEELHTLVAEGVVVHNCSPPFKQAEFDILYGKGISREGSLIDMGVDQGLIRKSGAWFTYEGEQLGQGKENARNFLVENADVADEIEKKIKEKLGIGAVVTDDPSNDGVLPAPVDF

Row | Structure (SMILES) | IC90
1 | CCN(CC)CCNC(=O)c1ccc2c(c1NCCO)C(=O)c1ccccc1C2=O | > 100 µM (active)
2 | Cc1ccc(-n2nnc3c(SCC(=O)NCC4CCCO4)ncnc32)cc1 (centres undefined) | > 100 µM (active)
3 | CC(=O)n1cc(N(C(=O)CCl)c2ccc(C)cc2)c2ccccc21 | 5.03 µM (active)
4 | O=C(CCl)N(c1ccc(Cl)cc1)c1c[nH]c2ccccc12 | 4.5 µM (active)
5 | Cc1oc2c(c1C(=O)N1CCOCC1)C(=O)c1ccccc1C2=O | 35.2 µM (active)
6 | Cc1ccc(N(NC(=O)C(O)(c2ccccc2)c2ccccc2)C(=O)CCl)cc1 | 27.4 µM (active)
7 | COc1cc2c(cc1OC)-c1c(OC)c(OC)cc3c1C(C2)N(C)CC3 (centres undefined) | 40.2 µM (active)
8 | O=C(NC1CCCCC1)C(c1cccnc1)N(C(=O)CCl)c1cccc(Cl)c1 (centres undefined) | 28 µM (active)
9 | Cc1nn(-c2ccccc2)c(Cl)c1CN(C(=O)CCl)c1cccc2ccccc12 | 35.5 µM (active)
10 | Fc1ccc(Oc2nc(-c3ccccc3)nnc2C(F)(F)F)cc1 | > 100 µM (active)
11 | O=C(OCn1ncc(Cl)c(Cl)c1=O)c1cccc(C(F)(F)F)c1 | > 100 µM (active)
12 | Cc1nc2c(=O)n(C)c(=O)nc-2n(C)n1 | 4.19 µM (active)
13 | CC(NC(=O)COC(=O)c1cc(NS(=O)(=O)c2ccc(Cl)c([N+](=O)[O-])c2)ccc1O)C1CC2CCC1C2 (centres undefined) | > 100 µM (active)
14 | COc1cc2c(cc1OC)C(c1cc(Br)ccc1F)N(C(=O)CCl)CC2 (centres undefined) | 12.1 µM (active)
15 | COc1cccc(N(C(=O)CCl)C(C(=O)NCCc2ccccc2)c2cccs2)c1 (centres undefined) | 32 µM (active)
16 | Cc1ccc(Sc2ccc(NC(=O)CCl)cc2)cc1C | 52.4 µM (active)
17 | Cc1[nH]n(-c2ccccc2)c(=O)c1C(c1cccc([N+](=O)[O-])c1)c1c(C)[nH]n(-c2ccccc2)c1=O | > 100 µM (active)

Row | Structure (SMILES) | IC90
18 | Cc1cc(Br)c2c(c1)/C(=C/C(=O)c1cccs1)C(=O)N2 | > 100 µM (active)
19 | CN1C(=O)C(=C2CC(c3ccccc3)N(C(=O)CCl)N2)C(=O)N(C)C1=O (centres undefined) | > 100 µM (active)
20 | CSc1nnc(NC(=O)c2nc(S(=O)(=O)Cc3ccccc3F)ncc2Cl)s1 | > 100 µM (active)
21 | O=C(CCl)Nc1cn(-c2ccccc2)nc1-c1ccc(F)cc1 | 49.8 µM (active)
22 | Cc1oc2c(c1C(=O)NCc1cccnc1)C(=O)c1ccccc1C2=O | < 0.2 µM (active)
23 | O=C(Cc1ccccc1)c1c[nH]c(C(=O)C(Cl)(Cl)Cl)c1 | > 100 µM (active)
24 | CC(C)c1nnc(NC(=O)c2nc(S(=O)(=O)Cc3ccc(F)cc3)ncc2Cl)s1 | > 100 µM (active)
25 | CCC(C)[C@@H](NC(=O)OC(C)(C)C)c1nnc(S(=O)(=O)Cc2cccc(C)c2)o1 (some centres undefined) | > 100 µM (active)
26 | CC(=O)n1cc(N(C(=O)CCl)c2ccc([N+](=O)[O-])cc2)c2ccccc21 | 8.94 µM (active)
27 | CN(C1=C(NC(=O)c2ccc(Cl)cc2)C(=O)c2ccccc2C1=O)c1ccccc1 | 16.7 µM (active)
28 | CCCCCCCCCCn1c2c(c(=N)c3c1CCC3)CCC2 | 3.39 µM (active)
29 | CC(=O)n1cc(N(C(=O)CCl)c2ccccc2)c2ccccc21 | 5.8 µM (active)
30 | CC1=NNC(=O)C1Cc1c(Cl)cccc1Cl (centres undefined) | > 100 µM (active)
31 | O=C1NC(=S)N(C2CCCCC2)C(=O)/C1=C/NNC(=O)c1ccccc1O | > 100 µM (active)
32 | COC(=O)c1c(C)oc2ccc(N(C(=O)c3ccncc3)S(=O)(=O)c3ccc4ccccc4c3)cc12 | > 100 µM (active)
33 | CN(C1=C(NC(=O)c2ccccc2)C(=O)c2ccccc2C1=O)C1CCS(=O)(=O)C1 (centres undefined) | > 100 µM (active)
34 | O=C(NC(N=C(S)Nc1ccc(Cl)cc1Cl)C(Cl)(Cl)Cl)c1cccc([N+](=O)[O-])c1 (centres undefined) | 15.2 µM (active)
